Reference: PubChem BioAssay AID463173 (ICCB-Longwood Screening Facility, Harvard Medical School, 2010)
Among all 52,000 compounds or so, about 1,700 (3.3%) were called active. Many of the other results were omitted from the sample, so actives are more common in it than they were. Unmarked numbers belong to inactive results. No stated cut-off is given here; in the data, active means survival mostly below about 52% (no sharp cut-off); inactive means mostly above about 56%.

Tested on: Wild type
Test: growth inhibition of S. aureus wild type versus tarO mutant, primary screen, teichoic acid synthesis inhibitors, RN4220, OD600 (AID 463173)
Details: S. aureus RN4220 wild type/DeltatarO growth, OD600, 18 h, hits give low values, screened at 18.75 µg/mL (by protocol)

Row | SMILES | survival
1 | COc1ccc(C(=O)c2sc(Nc3cc(Cl)ccc3C)nc2N)cc1OC | 129%
2 | Cc1oc2ccc(O)c(CN(C)Cc3ccccc3)c2c1C(=O)Nc1ccccc1 | 105%
3 | COc1cccc(CNC(=O)C(NS(=O)(=O)c2cccs2)C(C)C)c1 (stereo not drawn) | 94%
4 | CCCCN(CCCC)c1ncnc2c1cnn2-c1cccc(C)c1 | 91%
5 | Cc1nc2c(C(=O)NCCc3ccccc3)c[nH]n2c(=O)c1Cc1ccccc1F | -15% (active)
6 | CCOc1ccccc1-c1nc(-c2ccc(-c3ccccc3)nc2OCC)no1 | -1% (active)
7 | Cc1cc(C)c(Cn2c(C3CC(=O)N(c4ccc(F)cc4)C3)nc3ccccc32)c(C)c1 (stereo not drawn) | 86%
8 | Cc1ccc(-n2nc(C(=O)N3CCN(c4cc(C)ccc4C)CC3)c3c4ccccc4n(C)c3c2=O)cc1 | 79%
9 | CN(C1CCCCC1)S(=O)(=O)Cc1ccccc1 | 94%
10 | CCOc1ccccc1NC(=O)c1cc2ccc3cccnc3c2[nH]1 | 10% (active)
11 | O=C(Nc1ccc(Br)cc1)c1ccc(F)c(S(=O)(=O)NC2CCCCCC2)c1 | 56%
12 | Cc1cccc(N2CCN(C(=O)CCS(=O)(=O)c3ccc4c(c3)CC(=O)N4C)CC2C)c1 (stereo not drawn) | -4% (active)
13 | COc1ccc(-n2c(=O)c3c(c4cc(OC)ccc4n3C)n(CC(=O)NCC3CCCO3)c2=O)cc1 (stereo not drawn) | 83%
14 | Cc1cc(Cl)ccc1NC(=O)CN1C(=O)CSc2ccc(S(=O)(=O)N(C)C)cc21 | 68%
15 | Cc1cccc2sc(N(Cc3cccnc3)C(=O)CCS(=O)(=O)c3ccccc3)nc12 | 82%
16 | Cn1nc(C(=O)N2CCN(c3cccc(Cl)c3)CC2)c2c1-c1ccccc1S(=O)(=O)C2 | 46%
17 | CCc1ccc(NC(=O)c2ccc3c(c2)nnn3CC)cc1 | -6% (active)
18 | CCCC(=O)n1nc(-c2cccnc2)nc1NCc1ccc(OC)cc1 | 86%
19 | O=C(NCC12CC3CC(CC(C3)C1)C2)c1cc2nc(-c3ccc(Cl)cc3)cc(C(F)(F)F)n2n1 | 60%
20 | COCCNC(=O)C1=CC(c2ccc3c(c2)OCO3)=NS(=O)(=O)N1C | 103%
21 | Cc1cccc(-n2ccnc2SCC(=O)Nc2ccc(F)cc2F)c1C | 71%
22 | Cn1c(=O)n(C)c2cc(N3CCOCC3)c(NS(=O)(=O)c3ccc(Br)cc3)cc21 | 82%
23 | Cc1cccc(NC(=O)C(Cc2ccccc2)n2cccc2)c1C (stereo not drawn) | 84%
24 | O=C(Cn1nnc2sc3c(c2c1=O)CCCC3)Nc1ccc(F)c(Cl)c1 | 33%

Row | SMILES | survival
25 | Clc1cccc(CSc2nnc(C3CCNCC3)o2)c1 | 109%
26 | COc1cccc(OC)c1C(=O)Nc1ccc(-c2nc3ncccc3o2)cc1 | 88%
27 | Cc1ccc(C(c2sc3nc(-c4ccco4)nn3c2O)N2CCOCC2)cc1 (stereo not drawn) | 77%
28 | CCc1cccc(NC(=O)c2ccc(NC(=O)N3CCSc4ncccc43)cc2)c1 | -3% (active)
29 | CC1CCN(C(=O)c2cc(-c3ccc(Cl)cc3)on2)CC1 | 85%
30 | COc1ccc(-c2nc3ccccc3n2Cc2ccccc2)cc1 | 0% (active)
31 | Cc1cc(C)cc(OCC(=O)Nc2ccc(S(=O)(=O)Nc3onc(C)c3C)cc2)c1 | 73%
32 | Cc1ccc2c(c1)N(C(=O)c1ccc(F)cc1)C(C)(C)CC2(C)c1ccccc1 (stereo not drawn) | 43%
33 | CCn1c(CN2CCCCC2)nc2cc(NC(=O)COc3ccc(C(C)(C)C)cc3)ccc21 | 97%
34 | COc1ccc(NC(=O)CSc2nnc(N)s2)cc1 | 73%
35 | O=C(COc1ccc(Cl)cc1)OCc1cc(=O)n2nc(-c3cccs3)sc2n1 | -6% (active)
36 | COc1cc(NC(=O)N2CCC(CN3CCc4ccccc4C3)CC2)cc(OC)c1 | 81%
37 | CCCCN1CC(c2nc3ccccc3n2CCCCOc2ccc(C)c(C)c2)CC1=O (stereo not drawn) | 24%
38 | CCOC(=O)c1[nH]c2c(c1Cc1ccccc1OC)C(=O)CC(c1ccccc1)C2 (stereo not drawn) | 126%
39 | CN(C)c1ccc(Nc2ncnc3sc4c(c23)CCCC4)cc1 | 124%
40 | O=C(CSc1nc2ccsc2c(=O)n1Cc1ccccc1Cl)NCc1ccc(Cl)cc1 | 75%
41 | Fc1ccc(F)c(Nc2c3c(nc4ccc(Cl)cc24)CCC3)c1 | -1% (active)
42 | CCn1cc(C(=O)NCCCN(CC(C)C)CC(C)C)c(=O)c2cc(S(=O)(=O)N3CCc4ccccc4C3)ccc21 | 80%
43 | COc1ccc(-c2nc3scc(CCNS(=O)(=O)c4c(C)noc4C)n3n2)cc1OC | 123%
44 | CCCOc1ccc(C2C(=O)N(C3CCC(C)CC3)CC(=O)N2CCC2=CCCCC2)cc1OC (stereo not drawn) | 87%
45 | CC(=O)c1ccc(Nc2nc3ccccc3nc2-n2nc(C)cc2C)cc1 | 54%
46 | CC(=O)c1cc2c(cc1N/C(=N/S(=O)(=O)c1ccc(Br)cc1)c1ccccc1)OCO2 | 69%
47 | c1ccc(-c2nc3cc(Cc4ccc5oc(-c6ccccn6)nc5c4)ccc3o2)nc1 | 113%
48 | Cc1ccc(CNC(=O)CSCc2ccc(F)cc2)cc1 | 101%

Row | SMILES | survival
49 | O=C(Nc1ccccc1)N(Cc1c[nH]c2ccccc12)C1CCCCCC1 | 48%
50 | COC(=O)c1ccccc1NC(=O)C1=C(C)C(=O)OC12CCCCCC2 | 91%
51 | CCOC(=O)c1ccccc1NC(=O)Cn1c(=O)n(-c2ccc(CC)cc2)c(=O)c2c(C)c(C(=O)N(C)C)sc21 | -2% (active)
52 | CCOC(=O)c1c(NC(=O)c2cc(OCC)c(OCC)c(OCC)c2)sc2c1CCCCC2 | 83%
53 | CCOc1ccc(C(=O)Nc2ccccc2C(=O)OCc2cc(=O)n3nc(C4CC4)sc3n2)cc1 | 78%
54 | COC(=O)c1cc(-c2ccc(C)cc2)c2c(=O)n(C)c(=O)n(C)c2n1 | 105%
55 | Cc1cn(C)c(CC(=O)NCc2ccc(Cl)cc2)c1C(=O)O | 66%
56 | c1ccc(C(c2nnnn2C2CCCC2)N2CCN(c3ccccc3)CC2)cc1 (stereo not drawn) | 108%
57 | Cc1ccc(C2c3c(-c4cc(C)ccc4O)n[nH]c3C(=O)N2Cc2ccco2)cc1 (stereo not drawn) | 1% (active)
58 | O=C(NCc1ccccc1)C1CCN(c2ncnc3c2nc2n3CCCCC2)CC1 | 82%
59 | CN(C)C(=O)Cn1c2[n+](c3ccccc31)CC(O)CS2 (stereo not drawn) | 103%
60 | CCCN(CCC)S(=O)(=O)c1ccc(C(=O)N2CCn3c4c(c5cc(C)ccc53)CCCC42)cc1 (stereo not drawn) | 82%
61 | COc1cccc(/C=N/c2nc3ccccc3n2C)c1O | 106%
62 | CCn1c(=NC(=O)c2ccc(S(=O)(=O)N3CCCCC3)cc2)sc2cccc(OC)c21 | 68%
63 | COc1cc(C)cc2oc(=O)c(CC(=O)NCCc3ccc(Cl)cc3)c(C)c12 | 118%
64 | COc1ccccc1C(=O)NC(=O)Nc1ccc(-c2cc(C(F)(F)F)nn2-c2ccccc2)cc1 | 5% (active)
65 | CCc1cccc(NC(=O)C(Cc2ccccc2)n2cccc2)c1 (stereo not drawn) | 12% (active)
66 | COc1cc2ccccc2cc1C(=O)Nc1ccc2oc(-c3cccc(C)c3)nc2c1 | 6% (active)
67 | COc1ccc(-c2nc(CN3CCC(C(=O)NCCCOC(C)C)CC3)c(C)o2)cc1OC | 80%
68 | CCc1ccccc1NC(=O)c1noc2c1CC(C(C)(C)C)CC2 (stereo not drawn) | -11% (active)
69 | O=C(CCN1CCOCC1)N1N=C(c2ccccc2)CC1c1ccco1 (stereo not drawn) | 104%
70 | CCOc1ccc(C(=O)NCCS(=O)(=O)N2CCN(c3ccccc3F)CC2)cc1OCC | 102%
71 | CC(=O)Nc1ccc(NC(=O)c2cc3c(=O)n(Cc4cccnc4)ccc3nc2C)cc1 | 65%
72 | COc1ccc(/C=C/c2nc(-c3ccccc3O)n(-c3ccccc3)n2)cc1OC | 8% (active)

Row | SMILES | survival
73 | CCc1ccccc1NC(=O)CN(c1cccc(C)c1C)S(C)(=O)=O | 72%
74 | CCc1ccc(NS(=O)(=O)c2ccc3[nH]cc(C(=O)N(C)Cc4ccco4)c(=O)c3c2)cc1 | 85%
75 | Cc1ccc(NC(=O)c2ccc(NC(=O)N3CCSc4ncccc43)cc2)c(C)c1 | 82%
76 | CCc1ccc(O)c(C(=O)c2cnc3cc(-c4ccc(C)cc4)nn3c2)c1 | 66%
77 | CCCOc1cccc(C2c3c(-c4ccccc4O)n[nH]c3C(=O)N2Cc2ccco2)c1 (stereo not drawn) | 11% (active)
78 | CC(C)NS(=O)(=O)c1ccc(OCC(=O)N2CCN(c3ccccc3F)CC2)cc1 | 89%
79 | CCOc1ccc(Nc2c(S(=O)(=O)c3ccc(Cl)cc3)cnc3ccc(OCC)cc23)cc1 | 79%
80 | COc1cccc(Cn2c(=O)n(Cc3ccccc3)c(=O)c3c2c2cc(OC)ccc2n3C)c1 | 57%
81 | Cc1ccc(CNC(=O)c2cc3ccc4cccnc4c3[nH]2)cc1 | 0% (active)
82 | Cc1ccc(CCNC(=O)c2cc3c(=O)n(C)c4ccccc4c3n2C)cc1 | 80%
83 | Cc1ccc(CCNC(c2ccc(F)cc2)c2nnc(-c3ccccc3Cl)o2)cc1 (stereo not drawn) | 0% (active)
84 | Cc1ccccc1NC(=O)C(Cc1ccccc1)N1Cc2ccccc2C1=O (stereo not drawn) | 76%
85 | Cc1ccc(CC(=O)N(Cc2nc(-c3ccc(C)cc3)no2)C(C)C)cc1 | -1% (active)
86 | Cc1cc2oc(C(=O)Nc3ccc(S(=O)(=O)N4CCCCCC4)cc3)cc(=O)c2cc1C | 80%
87 | CCOc1ccc(-c2oc3cc(Cl)ccc3c(=O)c2O)cc1OC | 103%
88 | CSc1ncc(C(=O)Nc2ccc(F)cc2F)c(-c2ccccc2)n1 | 73%
89 | CCOC(=O)c1c(NC(=O)COc2ccc(Cl)cc2Cl)sc2c1CCCCC2 | 76%
90 | Cc1ccc(C)c(N2CCN(c3nc4ccc(C)cc4nc3-n3nc(C)cc3C)CC2)c1 | 86%
91 | COc1ccc(OC)c(CC2C(=O)Nc3ccc(Br)cc32)c1 (stereo not drawn) | 84%
92 | CCc1ccc2ncc3c(-c4ccc(C)cc4)nn(CC(=O)Nc4ccc(C)cc4)c3c2c1 | 47%
93 | Cc1cc(N2CCN(c3cccc(C(F)(F)F)c3)CC2)n2nc(-c3ccccc3C)nc2n1 | 11% (active)
